Compound activity from PubChem.
Rows were chosen to be rich in hits. Some 5.7% of all compounds tested hit in one or more screens of this group.
Nrf2 block: Nrf2 qHTS screen for inhibitors | A549 ARE-Fluc reporter, luciferase luminescence, 18-24 h | Potency, µM (series often up to 46 µM), for inactives: at the top dose activity change, negative = inhibition, usual class: inhibitors | 2.1% of 360,000 active; note: potency is the fitted concentration of half-maximal effect; nearly all actives have a fitted effect of over 60% in size
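A549 ARE_Fluc cells (5000/well, 5% FBS OPTI-MEM) pre-incubated 2 h, then treated with compounds 18-24 h at 37C/5% CO2 in concentration-response. CellTiter-Fluor viability read first; BugLite luciferase luminescence after 15 min at room temperature gives Nrf2 activity.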
KB-V1 MDR tox: qHTS assay for MDR1-selective chemotherapeutics: Primary screen using the drug-selected MDR subline cells KB-V1; 3.4% of 400,000 active; Potency, µM (highest dose often 46.1 µM), hits mostly cytotoxic; KB-V1 MDR cells viability, CellTiter-Glo, 72 h; note: potency is the fitted concentration of half-maximal effect; nearly all actives have a fitted effect of over 60% in size
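KB-V1 MDR subline cells in DMEM (phenol-red free, 10% FBS) exposed to compounds in qHTS concentration series for 72 h at 37 degrees C. Viability read by CellTiter-Glo luminescence; concentration-effect curves fitted after normalization and correction.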
KB-3-1 tox: qHTS assay for MDR1-selective chemotherapeutics: Primary screen using the parental adenocarcinoma cell KB-3-1; KB-3-1 viability, CellTiter-Glo ATP luminescence, 72 h; Potency, µM (doses to about 46.1 µM), actives largely listed as cytotoxic; 1.4% of 400,000 active; note: potency is the fitted concentration of half-maximal effect; nearly all actives have a fitted effect of over 60% in size
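Screening of KB-3-1 cells (DMEM, 10% FBS, phenol-red free) ran from lowest to highest compound concentration; after 72 h at 37 °C viability was read luminescently and curves fitted.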
PI4K2A inh: qHTS for small molecular inhibitors of PI4K2A | Phosphatidylinositol 4-kinase type 2-alpha (Homo sapiens), Q9BTU6 | activity change, negative = inhibition, % at 76.9 µM | purified PI4K2A, ADP-Glo luminescence, 1 h; stronger effect = lower value | 0.13% of 420,000 active; in the data active = activity change below about -50%; inconclusive = mostly about -30% to -49%;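 note: -100% = wells without enzyme as full effect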
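In this quantitative HTS, ADP production by PI4K2A was quantified luminescently after 1 h at ambient temperature; 100 microM adenosine served as plate-quality control.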
Giardia killer: Small Molecules that selectively kill Giardia lamblia: qHTS; 0.15% of 340,000 active; activity change, % at 7.66 µM, hits read low; AID 540267, 2011; Giardia lamblia trophozoite viability; in the data active = activity change below about -80%; inconclusive = between about -30% and that limit;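 note: parasites exposed to compound for two days anaerobically before the ATP read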
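Killing of trophozoites was scored by loss of ATP luminescence after a 48 hrs anaerobic exposure to compounds at 37 deg C, using 100 cells per well.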
A549 tox-1: Nrf2 qHTS screen for inhibitors: counterscreen for cytotoxicity; AID 504648, 2011; Potency, µM (series often up to 46 µM), for inactives: at the highest dose activity change, negative = cytotoxicity, actives largely listed as inhibitors; A549 ARE-Fluc cells, CellTiter-Fluor viability, 18-24 h; 0.16% of 390,000 active; note: potency is the fitted concentration of half-maximal effect
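A549 ARE_Fluc cells in 5% FBS OPTI-MEM were exposed to compounds in concentration-response for 18-24 h at 37 deg C. Viability was read by CellTiter-Fluor fluorescence (Ex 405/Em 525) after 30 min, before the luciferase read.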
FLuc counter 3: Nrf2 qHTS screen for inhibitors: Purified Fluc Biochemical Counterscreen for Hit Validation. 4% of 1,400 active. Potency, µM (doses to about 57.5 µM), for the others: top-dose activity change, negative = inhibition, usual class: inhibitors. shares compounds with Nrf2 block. purified firefly luciferase, luminescence inhibition. AID 720522, 2013; note: potency is the fitted concentration of half-maximal effect; nearly all actives have a fitted effect of over 65% in size
Target sequence (P08659 whole entry, looked up): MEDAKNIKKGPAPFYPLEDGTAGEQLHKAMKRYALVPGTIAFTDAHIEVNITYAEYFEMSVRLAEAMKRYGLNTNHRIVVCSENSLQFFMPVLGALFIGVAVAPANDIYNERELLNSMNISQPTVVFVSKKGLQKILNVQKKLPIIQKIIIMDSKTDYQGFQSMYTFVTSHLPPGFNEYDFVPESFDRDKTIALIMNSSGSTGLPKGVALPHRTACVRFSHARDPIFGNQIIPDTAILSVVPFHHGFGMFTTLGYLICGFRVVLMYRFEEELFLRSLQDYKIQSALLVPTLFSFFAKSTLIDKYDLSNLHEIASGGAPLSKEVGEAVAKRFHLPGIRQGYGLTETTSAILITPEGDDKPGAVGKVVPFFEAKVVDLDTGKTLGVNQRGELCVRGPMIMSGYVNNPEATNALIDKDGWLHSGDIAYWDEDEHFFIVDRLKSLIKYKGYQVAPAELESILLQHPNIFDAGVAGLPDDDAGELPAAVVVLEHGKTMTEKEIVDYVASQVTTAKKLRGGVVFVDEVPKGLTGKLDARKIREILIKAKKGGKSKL
A549 tox-2: Nrf2 qHTS screen for inhibitors: A549 ARE-Fluc Cytotoxicity Counterscreen for Hit Validation. shares compounds with Nrf2 block. A549 ARE-Fluc cells, cytotoxicity counterscreen. Potency, µM (top dose mostly 46.1 µM), for the others: at the top dose activity change, negative = cytotoxicity, hits mostly inhibitors. 2% of 1,400 active. AID 720523, 2013;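 note: potency is the fitted concentration of half-maximal effect; cells exposed to compounds for 18 to 24 hours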
Nrf2 ARE inh: Nrf2 qHTS screen for inhibitors: Nrf2 A549 ARE-Fluc Confirmation Assay for Hit Validation; shares compounds with Nrf2 block; A549 ARE-firefly luciferase reporter, luminescence; Potency, µM (doses to about 46.1 µM), for inactives: top-dose activity change, negative = inhibition, most hits filed as inhibitors; 74% of 1,400 active; AID 720524, 2013; note: potency is the fitted concentration of half-maximal effect; nearly all actives have a fitted effect of over 65% in size
Numbers without * were called inactive; ! = not active in a repeat. Unless noted, calls come from the whole dose curve; as a rule, active = well fitted curve in the direction sought with a large enough effect; inconclusive = small, poorly fitted or top-dose-only effect, or another doubt; inactive = no such curve, though single readings can be large; an effect the other way counts as inactive or inconclusive. Unless noted, % is set by controls: 0 for no effect and ±100 for the full control effect.

Results for CC(C)NC(=O)C1CCN(C(=O)c2cc3sccc3n2Cc2ccc(Cl)cc2)CC1 ?
Nrf2 block: 5.8µM*; KB-V1 MDR tox: inconclusive; KB-3-1 tox: inconclusive; PI4K2A inh: -1.4; A549 tox-1: -24.1%; FLuc counter 3: 0.7%; A549 tox-2: inconclusive; Nrf2 ARE inh: 4.11µM*

How did COCc1cn(-c2ccc3c(c2)[C@@]2(CC(=O)N(C)C2c2ccccc2)C(=O)N3CC(C)C)nn1 (some centres undefined) do in these assays?
PI4K2A inh: 1.4

What do the screens show for `Cc1ccc(N=Nc2c(=O)[nH]n3c(C)cc(C)nc23)cc1`?
Nrf2 block: -14.8%; KB-V1 MDR tox: inactive; KB-3-1 tox: inactive; PI4K2A inh: -26.5; Giardia killer: 4.9; A549 tox-1: inconclusive

Results for CCCC1CCC2(CCCN2CCOC(=S)NCc2cccc(C)c2)CC1 (centres undefined) ?
PI4K2A inh: 3.1

Results for Cc1nc2ccc(NC(=O)c3cccs3)cc2c(=O)n1Cc1ccc(Cl)cc1 ?
Nrf2 block: 4.61µM*; KB-V1 MDR tox: inconclusive; KB-3-1 tox: inconclusive; PI4K2A inh: -3.3; Giardia killer: 4.1; A549 tox-1: inconclusive; FLuc counter 3: -10.6%; A549 tox-2: inconclusive; Nrf2 ARE inh: 16.4µM*

Results for COc1ccc(COC(=O)C2=C(C)NC(=O)NC2c2cccc(Br)c2)cc1 (centres undefined) ?
Nrf2 block: inconclusive; KB-V1 MDR tox: inactive; KB-3-1 tox: inconclusive; PI4K2A inh: 8.5; Giardia killer: -4.2; A549 tox-1: -5.0%; FLuc counter 3: 1.3%; A549 tox-2: -3.8%; Nrf2 ARE inh: inconclusive

What do the screens show for `Cc1cc(C(=O)NC2CCCc3c2cnn3-c2ccc(C(C)(C)C)cc2)n[nH]1` (centres undefined)?
Nrf2 block: 4.61µM*; KB-V1 MDR tox: inconclusive; KB-3-1 tox: inconclusive; PI4K2A inh: -2.2; Giardia killer: -4.2; A549 tox-1: 13.1%; FLuc counter 3: inconclusive; A549 tox-2: -10.7%; Nrf2 ARE inh: 16.4µM*

What do the screens show for `COc1ccc(S[C@]2(C(=O)N(C)C)CC(=O)N(c3ccc(C#N)cc3)[C@@H]2c2ccc(OC)cc2)cc1`?
PI4K2A inh: 2.7

How did COc1ccc(/C=C/C(=O)NC(=S)NCCc2ccc(OC)c(OC)c2)cc1 do in these assays?
Nrf2 block: 7.31µM*; KB-V1 MDR tox: inconclusive; KB-3-1 tox: inactive; PI4K2A inh: 5.4; Giardia killer: -2.4; A549 tox-1: inconclusive; FLuc counter 3: -3.9%; A549 tox-2: -12.6%; Nrf2 ARE inh: 5.4%

Results for Cc1cc2c(s1)c1cnn(Cc3c(F)ccc(F)c3F)c(=O)c1n2C ?
Nrf2 block: 27.5%; A549 tox-1: 3.9%

What do the screens show for `Cc1ccc(OCCCn2c(C3CC(=O)N(c4cccc(Cl)c4)C3)nc3ccccc32)c(C)c1` (centres undefined)?
Nrf2 block: -29.4%; KB-V1 MDR tox: inactive; KB-3-1 tox: inactive; PI4K2A inh: 0.0; A549 tox-1: -15.5%

What do the screens show for `C=CCN(c1ccccc1)S(=O)(=O)c1cccc(C(=O)Nc2nc3ccccc3[nH]2)c1`?
Nrf2 block: 2.91µM*; KB-V1 MDR tox: inactive; KB-3-1 tox: inactive; PI4K2A inh: -4.0; Giardia killer: -6.2; A549 tox-1: inconclusive; FLuc counter 3: -16.3%; A549 tox-2: -0.4%; Nrf2 ARE inh: 5.8µM*

What do the screens show for `COc1ccc2c(c1)OC[C@H]1[C@H]2N2C(=O)c3cc(C)ccc3NC(=O)[C@@]2(C)[C@H]1c1ccccc1`?
Nrf2 block: 6.0%; KB-V1 MDR tox: inactive; KB-3-1 tox: inactive; PI4K2A inh: 2.1; Giardia killer: -4.8; A549 tox-1: 0.3%

What do the screens show for `C[C@@H]1C=CC(=O)O[C@@H]1c1ccc(Cl)cc1`?
Nrf2 block: 9.2µM*; KB-V1 MDR tox: inconclusive; KB-3-1 tox: inactive; PI4K2A inh: 4.6; Giardia killer: 12.4; A549 tox-1: -0.7%; FLuc counter 3: 0.7%; A549 tox-2: -15.0%; Nrf2 ARE inh: 5.8µM*

How did CN(C)c1ccc(-c2c(-c3ccc4c(c3)OCO4)noc2-c2ccsc2)cn1 do in these assays?
Nrf2 block: -21.3%; KB-V1 MDR tox: 10.3µM*!; KB-3-1 tox: inconclusive; PI4K2A inh: -2.5; Giardia killer: 2.8; A549 tox-1: -6.5%

How did COc1ncccc1C(=O)N1CCCC(N2CCN(c3cccc(Cl)c3)CC2)C1 (centres undefined) do in these assays?
Nrf2 block: 8.2µM*; KB-V1 MDR tox: inactive; KB-3-1 tox: inactive; PI4K2A inh: -0.7; Giardia killer: -10.9; A549 tox-1: 3.8%; FLuc counter 3: -1.3%; A549 tox-2: 0.9%; Nrf2 ARE inh: inconclusive

What do the screens show for `CCOc1ccccc1NC(=O)c1ccc(S(=O)(=O)N(C)c2ccccc2)cc1`?
Nrf2 block: inconclusive; KB-V1 MDR tox: inconclusive; KB-3-1 tox: inactive; PI4K2A inh: -0.5; Giardia killer: 9.6; A549 tox-1: 3.4%

What do the screens show for `N#CC1CCN(c2nc(-c3ccc(Br)cc3)cs2)CC1`?
PI4K2A inh: -5.0

What do the screens show for `CN(C)c1ccc(N=Cc2cccc3ccccc23)cc1`?
KB-V1 MDR tox: inactive; KB-3-1 tox: inactive

How did COc1ccccc1C(=O)NCCCNC(=O)c1cccnc1 do in these assays?
Nrf2 block: 1.84µM*; KB-V1 MDR tox: inactive; KB-3-1 tox: inactive; PI4K2A inh: -4.8; Giardia killer: -24.4; A549 tox-1: 3.8%; FLuc counter 3: -0.5%; A549 tox-2: 11.9%; Nrf2 ARE inh: -11.5%

What do the screens show for `Cc1cc(C)cc(-n2c(N)c(C(=O)Nc3c(C)n(C)n(-c4ccccc4)c3=O)c3nc4ccccc4nc32)c1`?
Nrf2 block: 4.9%; KB-V1 MDR tox: inconclusive; KB-3-1 tox: inactive; PI4K2A inh: 2.8; Giardia killer: 12.4; A549 tox-1: 1.1%
